Here are results for seven compounds from PubChem BioAssay (NCI).

Holding throughout (experiment): NCI-60 one-dose screen, 48 h (100 = growth as untreated, 0 = no growth, -100 = all killed)
What all share (details): 10 µM unless noted

Assay [1] relates to NCI-H23 lung.
Assay [2] relates to NCI-H226 lung.
The test system of assay [3] is NCI-H322M lung.
Assay [4] has as its system HOP-62 NSCLC.
Assay [5] has as its system NCI-H460 lung.
Assay [6] has as its system HOP-92 NSCLC.
Assay [7] has as its system NCI-H522 lung.
Assay [8] relates to A549/ATCC NSCLC.
Assay [9] concerns 786-0 renal.
The subject of assay [10] is COLO 205 colon.
Assay [11] has as its system DU-145 prostate.
Assay [12] relates to K-562 leukemia.
The subject of assay [13] is MALME-3M melanoma.
For assay [14], the system named is MDA-MB-231 breast.
Assay [15] has as its system RXF 393 renal.
Assay [16] has as its system SF-268 CNS.
The subject of assay [17] is SF-295 CNS.
The test system of assay [18] is SF-539 CNS.
In assay [19] the test system is UACC-257 melanoma.
For assay [20], the system named is M14 melanoma.

The panel holds about 83,000 compounds, 20% with a hit somewhere; the sample as a whole holds those more often.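 Note: values are percent growth. 100 is the growth of untreated cells, values between 100 and 0 indicate rising inhibition; between -100 and 0 indicates cell death.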 Values without a mark were called inactive. Active and inactive are the calls of the source. Rule for the calls: active = growth percent below 10; inactive = the rest.

As for `CCN(CC)Cc1cc(Nc2c3ccccc3nc3cc(Cl)ccc23)ccc1O`, the growth is -82.6% (active) in assay [1]; -47.5% (active) in assay [2]; -40.9% (active) in assay [3]; -65.2% (active) in assay [4]; -73.6% (active) in [5]; -33.1% (active) in [6]. Further, the growth in assay [7] is -80.8% (active); in [8], -37.6% (active); in assay [9] it was -55.1% (active); in [10], -100% (active); in assay [11], -16.2% (active); in assay [12] it was -40.8% (active). The growth is -91.4% (active) in [13]; -65.2% (active) in assay [14]; -91.4% (active) in [15]; -76.9% (active) in [16]; -38.3% (active) in [17]; -100% (active) in assay [18]. In addition, the growth in assay [19] is -94.8% (active); in [20], -99.6% (active).
`Nc1c(C(=O)Nc2cccc3c2OCCO3)sc2nc3c(cc12)CN(Cc1ccccc1)CC3`: the growth in assay [1] was 85.4%; in assay [2] it was 82.5%; in assay [3], 94.3%; in [4], 72.5%; in assay [5], 53.4%; in assay [6] it was 83.4%. The growth in assay [7] was 29.3%; in [8], 79.3%; in assay [9], 87.1%; in [10], 90.9%; in [11], 86%; in assay [12], 20.1%. For the same compound, the growth is 68.1% in assay [13]; 66.4% in assay [14]; 71.8% in assay [15]; 74.2% in [16]; 39.7% in assay [17]; 65.2% in assay [18]. The growth in assay [19] is 83%; in assay [20] it was 54.6%.
Regarding `CC1=CC(=O)CC(C)(C)[C@@]1(O)/C=C/[C@@H](C)O`, the growth in assay [1] is 89.7%; in assay [2], 80.8%; in assay [3], 103%; in assay [4] it was 107%; in assay [5] it was 112%; in assay [6], 97%. For the same compound, the growth in [7] was 92.7%; in assay [8] it was 87.7%; in assay [9], 102%; in [10], 110%; in [11], 108%; in assay [12] it was 115%. Further, the growth in [13] is 102%; in assay [14], 93.3%; in assay [15], 93.3%; in [16] it was 98.1%; in [17], 91.5%; in assay [18], 102%. For the same compound, the growth in assay [19] is 89.1%; in assay [20], 102%.
Regarding `O=c1c(/C=C/c2ccco2)nnc(SCCN2CCOCC2)n1/N=C/c1ccc([N+](=O)[O-])cc1`, the growth is 91% in [1]; 85.5% in assay [2]; 113% in [3]; 101% in assay [4]; 103% in assay [5]; 90.5% in assay [6]. The growth in [7] is 86.5%; in assay [8], 99.4%; in [9], 95.2%; in assay [10], 112%; in assay [11], 111%; in assay [12], 93.3%. Besides, the growth in [13] was 95.9%; in assay [14], 103%; in assay [15], 87.6%; in [16] it was 96.5%; in assay [17], 107%; in [18], 94%. The growth in [19] was 94.1%; in [20] it was 99.9%.
With `CCCCCCCCCCNC(=O)CCl`, the growth was 47.5% in [1]; 85.7% in assay [2]; 92.8% in [3]; 81.3% in [4]; 92.9% in assay [5]; 36.2% in [6]. The growth in assay [7] was 50.4%; in assay [8], 93.6%; in assay [9], 82.3%; in assay [10], 116%; in [11], 91.1%; in assay [12] it was 85.3%. For the same compound, the growth in assay [13] is 87.9%; in assay [14] it was 90.4%; in assay [15], 75.3%; in assay [16], 82.2%; in [17] it was 102%; in assay [18], 84.1%. Moreover, the growth in assay [19] is 84.3%; in assay [20], 83.9%.
Regarding `O=C1CCc2c(sc3[nH]c(=S)n(Cc4ccccc4)c(=O)c23)C1`, the growth in assay [1] was 0.541% (active); in assay [2], 51.2%; in [3], 30.1%; in [4], 10.2%; in assay [5], 3.94% (active); in assay [6] it was -19.5% (active). The growth in assay [7] was 2.03% (active); in [8] it was 13.9%; in assay [9], 30.9%; in [10], 32.3%; in assay [11], 64.1%; in [12] it was 11.5%. Further, the growth in assay [13] was 69%; in [14] it was 16.5%; in [15] it was 20.8%; in assay [16], 19.4%; in [17], -13.9% (active); in [18], -12.6% (active). In addition, the growth in assay [19] is 29.1%; in assay [20] it was 18.9%.
With `O=C(CN1CCN(c2cc3c(cc2F)c(=O)c(C(=O)N/N=C/c2ccccc2)cn3C2CC2)CC1)N/N=C\c1ccccc1`, the growth in assay [1] is 94.5%; in assay [2] it was 81.3%; in assay [3], 85.4%; in assay [4], 109%; in assay [5] it was 66.3%; in assay [6], 76%. In addition, the growth in [7] is 76.5%; in assay [8], 69.9%; in [9] it was 90.4%; in assay [10] it was 99.6%; in assay [11], 90.4%; in assay [12], 56.6%. In addition, the growth in assay [13] is 120%; in assay [14] it was 70.3%; in assay [15], 72.7%; in assay [16] it was 72.5%; in assay [17], 74.8%; in assay [18], 76.2%. The growth in [19] was 99%; in [20], 74.1%.
